According to PubChem BioAssay (NCI):
Compounds without any hit were thinned out: in the full panel of roughly 83,000, 20% have a hit.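 Results are percent growth after 48 hours of single-concentration exposure. 100 means growth as in untreated cells, lower positive values show inhibition; negative values down to -100 show cell death.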

Experiments:
Assay in all cases: NCI-60 one-dose screen, 48 h (100 = growth as untreated, 0 = no growth, -100 = all killed)
Conditions in all cases: 10 µM unless noted; active = growth percent below 10; inactive = the rest
[1] = test system: K-562 leukemia
[2] = test system: MALME-3M melanoma
[3] = test system: MDA-MB-231 breast
[4] = test system: RXF 393 renal
[5] = test system: SF-268 CNS
[6] = test system: SF-295 CNS
[7] = test system: SF-539 CNS
[8] = test system: UACC-257 melanoma
[9] = test system: M14 melanoma
[10] = test system: HCT-15 colon
[11] = test system: HT29 colon
[12] = test system: SNB-75 CNS
[13] = test system: SNB-19 CNS
[14] = test system: U251 CNS
[15] = test system: PC-3 prostate
[16] = test system: UACC-62 melanoma
[17] = test system: LOX IMVI melanoma
[18] = test system: SK-MEL-28 melanoma
[19] = test system: SK-MEL-2 melanoma
[20] = test system: SK-MEL-5 melanoma

Measured: growth

NC(=O)c1ncn([C@@H]2O[C@H](CO)[C@@H](O)[C@H]2O)n1
inactive: [1] 88.3% | [2] 92.7% | [3] 89.5% | [4] 119% | [5] 109% | [6] 95.5% | [7] 108% | [8] 103% | [9] 98.8% | [10] 83.7% | [11] 52.5% | [12] 92.2% | [13] 96.2% | [14] 94.7% | [15] 86% | [16] 104% | [17] 84.2% | [18] 115% | [19] 103%

O=C1OC(c2ccc(-c3ccccc3)cc2)=C/C1=C/c1cccs1
inactive: [1] 87.8% | [2] 98.2% | [3] 75.3% | [4] 84.6% | [5] 88.5% | [6] 95.8% | [7] 106% | [8] 106% | [9] 90.3% | [10] 98.1% | [11] 125% | [12] 95.7% | [13] 131% | [14] 100% | [20] 78.2% | [16] 74.6% | [17] 99.4% | [18] 102%

Cc1cc2c(cc1[N+](=O)[O-])NC(CNC(C)C)CC2 (centres undefined)
inactive: [1] 96.5% | [2] 117% | [3] 107% | [4] 117% | [5] 95.1% | [6] 102% | [7] 103% | [8] 106% | [9] 92% | [10] 102% | [11] 88.8% | [12] 67.7% | [13] 87% | [14] 99.2% | [20] 96.8% | [16] 98.7% | [17] 91.3% | [18] 114% | [19] 112%

CC[C@@H]1OC(=O)[C@H](C)[C@@H](O[C@H]2C[C@@](C)(OC)[C@@H](O)[C@H](C)O2)[C@H](C)[C@@H](O[C@@H]2O[C@H](C)C[C@H](N(C)C)[C@H]2O)[C@](C)(O)C[C@@H](C)[C@@H]2N[C@@H](COCCOC)O[C@H]([C@H]2C)[C@]1(C)O
inactive: [1] 103% | [2] 99.5% | [3] 94.6% | [4] 116% | [5] 112% | [6] 110% | [7] 106% | [8] 106% | [9] 99.7% | [10] 109% | [11] 103% | [12] 77.4% | [13] 104% | [14] 96.6% | [15] 111% | [16] 109% | [18] 109% | [19] 121%

CCOC(=O)c1c(C)nc(C)c(C(=O)OCC)c1-c1cccnc1
inactive: [1] 92.4% | [2] 111% | [3] 113% | [4] 131% | [5] 106% | [6] 112% | [7] 97.1% | [8] 108% | [9] 95% | [10] 97% | [11] 96.5% | [12] 81.7% | [13] 96.1% | [14] 94.1% | [20] 97.5% | [16] 105% | [17] 96.1% | [18] 119% | [19] 110%

Cc1scc2c1N(C(=O)CN1CCN(C)CC1)c1ccccc1NC2=O
inactive: [1] 108% | [2] 108% | [3] 99.6% | [4] 111% | [5] 110% | [6] 101% | [7] 112% | [8] 106% | [9] 111% | [10] 107% | [11] 104% | [12] 110% | [13] 111% | [14] 99.6% | [15] 98% | [16] 109% | [17] 99.7% | [18] 110% | [19] 113%

C=CC1=C(C(=O)O)N2C(=O)[C@@H](NC(=O)/C(=N\O)c3csc(N)n3)[C@H]2SC1 (stereo in doubt)
inactive: [1] 104% | [2] 111% | [3] 105% | [4] 117% | [5] 108% | [6] 104% | [7] 95.2% | [8] 96.3% | [9] 114% | [10] 105% | [11] 104% | [12] 92.4% | [13] 114% | [14] 92.1% | [15] 95.3% | [16] 114% | [17] 88.1% | [18] 111% | [19] 122%

CCCCn1c(Cc2ccc(Cl)cc2)nc2cc(OC)c(OC)cc2c1=O
inactive: [1] 40.3% | [2] 101% | [3] 70.2% | [4] 90% | [5] 80% | [6] 71.1% | [7] 105% | [8] 55.5% | [9] 79.2% | [10] 75.4% | [11] 107% | [12] 104% | [13] 150% | [14] 88.5% | [20] 41% | [16] 52.5% | [17] 79.9% | [18] 116%
